This note sets out measurements from PubChem BioAssay (NCATS).

The nature of experiment [1]: HPAF-II 24hr Apoptosis Induction qHTS against the NCATS CANVASS Library (AID 1347356). The essentials:
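500 HPAF-II cells/well; compounds in 11-pnt qHTS; 24 h, 37 C/5% CO2; Caspase-Glo 3/7 added, 15 min RT dark; luminescence read. Doxorubicin control.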

Experiment [2] can be described thus: HEK293 18hr Apoptosis Induction qHTS against the NCATS CANVASS Library (AID 1347357). The essentials:
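Caspase-Glo 3/7 luminescence (15 min, room temperature) measured apoptosis after an 18-hour, 37 degrees C exposure of HEK293 cells (500 cells/well) to compounds in 11 points.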
(In general: Quantitative high-throughput screening tests each substance at several concentrations.)

Experiment [3] in a line: HEK293 24hr Apoptosis Induction qHTS against the NCATS CANVASS Library (AID 1347359). The essentials:
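HEK293 cells (500/well, DMEM + 10% FBS) were exposed to compounds in an 11-point series for 24 hours at 37 degrees C, then caspase-3/7 activity was read by Caspase-Glo DEVD luciferase luminescence after 15 min.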

The nature of experiment [4]: HPAF-II 18hr Apoptosis Induction qHTS against the NCATS CANVASS Library (AID 1347360). Note: potency is the fitted concentration of half-maximal effect. The essentials: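 Caspase-3/7 activation was measured with luminescent Caspase-Glo 3/7 reagent (15 min, RT) in HPAF-II cancer cells (500 cells/well). Before detection, cells had been treated for 18 h at 37 C with compounds (11 points).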
Experiment [5] concerns NAD(P)H diaphorase (Clostridium kluyveri). The experiment is described as follows: Diaphorse counterscreen qHTS: Assay Interference Panel against the NCATS CANVASS Library (AID 1347362). In short, it runs like this: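 Clostridium kluyveri diaphorase in PBS with 0.01% Tween-20 was preincubated 15 min at room temperature in the dark with compounds (11-point series). Resorufin fluorescence (ex 525/20, em 598/25) was read 5 min after adding resazurin/NADH.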
On the technique in general: A counterscreen serves to expose hits that act by an unwanted route or on another target.

Experiment [6] deals with Luciferin 4-monooxygenase (Photinus pyralis) (UniProt P08659). Description: Firefly luciferase counterscreen qHTS: Assay Interference Panel against the NCATS CANVASS Library (AID 1347363). Note: series mostly up to about 57 µM. The essentials: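 Purified P. pyralis luciferase was added to compounds (11-point series) preincubated 15 min at room temperature with substrate containing 0.013 mM D-luciferin and 0.013 mM ATP; luminescence was read after 5 min.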
Sequence of Luciferin 4-monooxygenase (Photinus pyralis) (P08659 whole entry, looked up): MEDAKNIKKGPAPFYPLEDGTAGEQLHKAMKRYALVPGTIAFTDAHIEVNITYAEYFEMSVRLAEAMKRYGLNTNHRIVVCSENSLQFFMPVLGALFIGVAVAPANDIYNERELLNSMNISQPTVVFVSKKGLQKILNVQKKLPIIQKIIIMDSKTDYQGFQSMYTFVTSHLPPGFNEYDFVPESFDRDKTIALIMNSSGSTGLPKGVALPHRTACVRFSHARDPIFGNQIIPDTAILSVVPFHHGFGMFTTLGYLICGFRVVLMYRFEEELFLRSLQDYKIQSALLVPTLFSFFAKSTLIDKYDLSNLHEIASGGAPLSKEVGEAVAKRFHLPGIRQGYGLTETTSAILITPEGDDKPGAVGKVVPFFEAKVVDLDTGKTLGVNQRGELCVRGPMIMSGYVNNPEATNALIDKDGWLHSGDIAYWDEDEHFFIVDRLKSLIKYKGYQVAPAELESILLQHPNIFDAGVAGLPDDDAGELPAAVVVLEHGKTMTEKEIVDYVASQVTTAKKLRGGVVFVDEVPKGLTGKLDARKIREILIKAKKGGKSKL

A short description of experiment [7]: KB-3-1 Cancer Cell Toxicity qHTS against the NCATS CANVASS Library (AID 1347366). Note: nearly all actives have a fitted effect of over 75% in size. Note: potency is the fitted concentration of half-maximal effect. The essentials:
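CellTiter-Glo luminescence measured viability after 72 h at 37C. KB-3-1 cells were seeded at 500 per well in DMEM/10% FBS.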

Experiment [8] can be described thus: qHTS for ATAD5 Agonist screened against the NCATS CANVASS Library (AID 1347367).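 Note: luciferase reporter driven by ATAD5 which rises upon DNA damage.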 The essentials: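 Genotoxicity via ATAD5-luciferase luminescence after 16 h compound exposure (11-point series) at 37C in HEK293T-ATAD5 cells. CellTiter-Fluor viability read precedes the luminescence read; MMS serves as positive control.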
Experiment [9] in a line: MCF7 Cancer Cell Toxicity qHTS against the NCATS CANVASS Library (AID 1347369). The essentials:
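Cytotoxicity was measured as CellTiterGlo luminescence (ATP) after 72 h at 37 °C. The cells were MCF7 at 500 per well, with an 11-point compound concentration series.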

Experiment [10] is described as follows: qHTS for ATAD5 Antagonist screened against the NCATS CANVASS Library (AID 1347370). Note: nearly all actives have a fitted effect of over 65% in size. Note: potency is the fitted concentration of half-maximal effect. In short, it runs like this:
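HEK293T-ATAD5 luc reporter, 2000 cells/well; 5hr attach; cpd + 10 uM 5-FUrd; 16hr 37C, 5% CO2. Readouts: CellTiter-Fluor fluorescence (1hr), then Amplite luciferase luminescence (30min RT).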

Experiment [11] is described as follows: J3T Cancer Cell Toxicity qHTS against the NCATS CANVASS Library (AID 1347371). The essentials:
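Dog glioma J3T, 500 cells/well; cpd 11-pt qHTS; 72 hr, 37C/5% CO2; CellTiterGlo ATP luminescence readout.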

The target of experiment [12] is Nuclear receptor subfamily 1 group I member 3 (Homo sapiens) (UniProt Q14994). Description: qHTS for Constitutive Androstane Receptor (CAR) Antagonist screened against the NCATS CANVASS Library (AID 1347372). Note: potency is the fitted concentration of half-maximal effect. In short, it runs like this:
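Cells were seeded and left 4hr to attach, then received compound at 11 concentrations and 50 nM CITCO. Following 24hr incubation, fluorescence viability and luciferase luminescence were read sequentially.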

The target is the same in experiment [13]. The experiment is described as follows: qHTS for Constitutive Androstane Receptor (CAR) Agonist screened against the NCATS CANVASS Library (AID 1347373).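 Note: every well also contained 1.5 µM PK11195 alongside the test compound.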 The essentials: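 Luciferase read-out (ONE-Glo, 30 min RT) of CYP2B6-2.2kb promoter activity in double-stable HepG2-hCAR cells after 24hr compound exposure with 1.5uM PK11195 present; viability measured first by CellTiter-Fluor.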

Experiment [14] can be described thus: 10-beta competent E. coli microbial cell viability qHTS against the NCATS CANVASS Library (AID 1347376). Note: series mostly up to about 46 µM. The essentials:
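Luminescence from BacTiter-Glo ATP detection served as the viability read-out; bacteria (0.2 OD) had been incubated overnight at 37C with pin-transferred compounds at 11 concentrations.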

Experiment [15] in a line: qHTS for H2AX Agonists against the NCATS CANVASS Library (AID 1347378). The essentials:
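Phospho-H2AX (S139) in CHO-K1 lysates measured by HTRF, reported as 665/615 nm emission ratio after 24 hr antibody incubation at room temperature. Cells were first treated with a compound series for 3 hr at 37C (0.76% DMSO final).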

A short description of experiment [16]: qHTS for Inflammasome Signaling Inhibitors: IL-1-beta AlphaLISA screen against the NCATS CANVASS Library (AID 1347379).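 For Potency: secreted IL-1B measured as AlphaLISA emission at 615 nm; potency is the fitted concentration of half-maximal effect.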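 Note: human THP-1 cells primed with LPS then triggered with ATP.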 In short, it runs like this: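 THP-1, 1 hr compound pre-incubation, then LPS 250 ng/mL + ATP 1.25 mM (final); 16 hr total with compound; IL-1B AlphaLISA, ex 680/em 615 nm; 11-point qHTS, up to 57.5 uM final.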
Experiment [17] in a line: Inflammasome Signaling qHTS Counterscreen: IL-1-beta AlphaLISA counterscreen against the NCATS CANVASS Library (AID 1347381).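 Note: cell-free check with purified IL-1β in medium and no THP-1 cells; series mostly up to about 57 µM.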 In short, it runs like this: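 Here, no cellular stimulation occurs; compounds in an 11-point series meet 4 pg purified IL-1-beta directly. Bead-based AlphaLISA detection follows (1 h acceptor/antibody, then 30 min donor, dark, room temperature), with excitation at 680 nm.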

Experiment [18] in a line: Cytotoxicity qHTS for assessment of Hepg2 cells membrane integrity screened against the NCATS CANVASS Library (AID 1347387). In short, it runs like this:
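LDH release read by fluorescence (560 nm ex/590 nm em) after CytoTox-ONE addition and 10 min RT; signal tracks lysed cells. HepG2, 2000 cells/well, plated overnight; compound 5 hr, 37C, 5% CO2, final 0.59 nM - 46 uM, 11 points.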

A short description of experiment [19]: Viability qHTS for inhibitors of the SERCaMP assay screened against the NCATS CANVASS Library (AID 1347400). Note: nearly all actives have a fitted effect of over 70% in size. Note: potency is the fitted concentration of half-maximal effect. In short, it runs like this:
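CellTiter-Glo luminescence readout after 48 h compound exposure (11-pnt qHTS series) of SH-SY5Y-GLuc SERCaMP MJH297 cells seeded at 1000 cells/well; bortezomib positive control.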

Experiment [20] can be described thus: G06 Cancer Cell Toxicity qHTS against the NCATS CANVASS Library (AID 1347368). Note: nearly all actives have a fitted effect of over 60% in size. Note: potency is the fitted concentration of half-maximal effect. In short, it runs like this:
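ATP luminescence (CellTiterGlo) readout of cytotoxicity. Canine G06 glioma cells, 500/well, 72 hr incubation at 37C with compounds; bortezomib titration served as control.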

Inconclusive results are not listed. Calls of active or inactive are those of the source. Calls come from the whole dose curve; as a rule, active = well fitted curve in the direction sought with a large enough effect; inconclusive = small, poorly fitted or top-dose-only effect, or another doubt; inactive = no such curve, though single readings can be large; an effect the other way counts as inactive or inconclusive.

Sequence of Nuclear receptor subfamily 1 group I member 3 (Homo sapiens) (Q14994 whole entry, looked up): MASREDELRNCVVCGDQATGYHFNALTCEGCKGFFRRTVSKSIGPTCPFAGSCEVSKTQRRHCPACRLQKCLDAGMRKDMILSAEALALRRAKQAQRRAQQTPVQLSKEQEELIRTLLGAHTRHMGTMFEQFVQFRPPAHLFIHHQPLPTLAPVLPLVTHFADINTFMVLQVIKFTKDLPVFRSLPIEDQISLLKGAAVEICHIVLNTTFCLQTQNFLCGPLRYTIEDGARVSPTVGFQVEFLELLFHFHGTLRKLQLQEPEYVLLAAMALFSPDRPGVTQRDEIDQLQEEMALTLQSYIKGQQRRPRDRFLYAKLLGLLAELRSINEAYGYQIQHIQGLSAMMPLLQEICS

Regarding `Oc1ccc(C2Oc3cc(O)c4c(c3[C@@H]2c2cc(O)cc(O)c2)[C@H]2C(c3ccc(O)cc3)c3c(O)cc5c(c3[C@H]2C4c2ccc(O)cc2)[C@H](c2cc(O)cc(O)c2)C(c2ccc(O)cc2)O5)cc1` (some centres not stated), the outcome in [1], in [14], in [17] and in experiment [18] was inactive. Further, the Potency result in experiment [2], in experiment [3], in [4], in [5], in [6] and in experiment [8] was “inactive” in each case. The Potency result in [9], in experiment [10], in experiment [11], in experiment [12], in experiment [13] and in experiment [15] was “inactive” in each case. Also, the Potency entry in experiment [16] and in [19] was “inactive” in each case. Also, in experiment [7], the Potency was 13200 nM (active).
`CC(C)=CCC/C(C)=C/Cc1cc([C@@H]2CC(=O)c3c(cc(O)c(CC=C(C)C)c3O)O2)ccc1O`: the call in experiment [1], in experiment [14], in experiment [17] and in experiment [18] was inactive. In addition, the Potency result in experiment [2], in [3], in experiment [4], in [6], in experiment [7] and in [8] was “inactive” in each case. Further, the Potency result in experiment [20], in experiment [9], in experiment [10], in [11], in experiment [12] and in [15] was “inactive” throughout. Moreover, the Potency entry in experiment [16] and in experiment [19] was “inactive” each time.
Take `COc1cc(/C=C/C(=O)OC[C@@H](Cc2ccc(O)c(OC)c2)[C@@H](COC(=O)/C=C/c2ccc(O)c(OC)c2)Cc2ccc(O)c(OC)c2)ccc1O`: the Potency is 8330 nM (active) in [4]; 20900 nM (active) in [7]; 14800 nM (active) in experiment [20]; 1480 nM (active) in [10]; 15300 nM (active) in experiment [16]. The Potency result in [5], in experiment [6], in [8], in [11], in experiment [12] and in [13] was “inactive” each time. The Potency result in [15] was “inactive”. In addition, the call in experiment [14] and in [17] was inactive.
In the case of `C=C1CCC2C(C)(C(=O)O)CCC(CC/C(C)=C/C(=O)NC(CCC(N)=O)C(=O)O)[C@@]2(C)C1` (some centres not stated), the compound was classed as inactive in experiment [1], in experiment [14], in experiment [17] and in experiment [18]. Moreover, the Potency result in experiment [2], in experiment [3], in [4], in [5], in experiment [6] and in experiment [7] was “inactive” throughout. Moreover, the Potency result in experiment [8], in experiment [20], in experiment [9], in [10], in experiment [11] and in experiment [12] was “inactive” in each case. The Potency result in [13], in experiment [15], in experiment [16] and in experiment [19] was “inactive” each time.
As to `COc1cc([C@@H]2c3cc4c(cc3C[C@@]3(O[C@@H]5O[C@H](CO)[C@@H](O)[C@H](O)[C@H]5O)COC(=O)[C@H]23)OCO4)cc(OC)c1OC`, the compound was classed as inactive in experiment [1], in experiment [14], in [17] and in experiment [18]. Besides, the Potency result in experiment [2], in experiment [3], in [4], in experiment [5], in [6] and in experiment [8] was “inactive” each time. Besides, the Potency entry in experiment [9], in experiment [10], in [13], in experiment [15] and in experiment [16] was “inactive” in each case. In addition, the Potency in [7] was 37.2 nM (active); in [20], 41.8 nM (active); in experiment [12], 66 nM (active); in experiment [19] it was 48 nM (active).
Turning to `C/C1=C/[C@@H](C)[C@H](O)[C@@H](O)/C=C/CC/C=C/C(=O)O[C@@H]1[C@H](C)C(=O)/C=C/CC1CC(=O)NC(=O)C1`, the result in experiment [1], in [14], in [17] and in experiment [18] was inactive. The Potency entry in experiment [2], in experiment [3], in experiment [4], in experiment [5], in experiment [6] and in experiment [7] was “inactive” each time. Moreover, the Potency result in [8], in experiment [9], in [13], in [15] and in experiment [16] was “inactive” each time. The results for the Potency in experiment [12] and in [19] were 2090 nM (active) and 3030 nM (active), respectively.
